Experimental data from PubChem BioAssay (Tox21).
Results filed as inconclusive are left out. The source made the active and inactive calls. Unless noted, calls follow the shape of the dose curve; as a rule, active = well fitted curve in the direction sought with a large enough effect in the repeat runs; inconclusive = weak or mixed curves; inactive = no such curve, though single readings can be large; an effect the other way counts as inactive or inconclusive.

Legend:
[1] = qHTS assay to identify aromatase inhibitors - cell viability counter screen (AID 743084);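 also: cells stimulated with testosterone during compound exposure; nearly all actives have a fitted effect of over 55% in size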
[2] = molecular target: Aryl hydrocarbon receptor (Homo sapiens) (UniProt P35869); experiment: qHTS assay to identify small molecule that activate the aryl hydrocarbon receptor (AhR) signaling pathway (AID 743085);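 also: HG2L7.5c1 human HepG2 liver cells with stably integrated DRE-driven firefly reporter; series mostly up to about 70 µM; nearly all actives have a fitted effect of over 15% in size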
In short: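 Luminescence read-out: ONE-Glo reagent, 30 min at room temperature, in HG2L7.5c1 HepG2 reporter cells treated 24 h at 37C. Viability was measured beforehand by CellTiter-Fluor fluorescence after 30 min at 37C.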

[3] = qHTS assay to identify small molecule that activate the aryl hydrocarbon receptor (AhR) signaling pathway - cell viability counter screen (AID 743086);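 also: HepG2 liver cells carrying the AhR DRE luciferase reporter; series mostly up to about 70 µM; nearly all actives have a fitted effect of over 45% in size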
In short: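 HepG2-AhR-luc (HG2L7.5c1) cells, 4000/well, were preincubated 5 h at 37C, exposed to compound in qHTS format for 24 hr at 37C, then given CellTiter-Fluor for 30 min; viability was read as fluorescence in the reporter wells.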

[4] = molecular target: Peroxisome proliferator-activated receptor gamma (Homo sapiens) (UniProt P37231); experiment: qHTS assay to identify small molecule agonists of the peroxisome proliferator-activated receptor gamma (PPARg) signaling pathway (AID 743094; active = well fitted activation curve with a large enough effect in the signal ratio in the repeat runs, not every such curve was filed as active; the % refers to the signal ratio)
In short: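 Agonism was assessed in a beta-lactamase reporter system, HEK293H cells with a stably integrated UAS-bla construct under PPARg control; the 17 h treatment at 37C preceded a 1 h room-temperature FRET substrate read.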

[5] = molecular target: Peroxisome proliferator-activated receptor gamma (Homo sapiens) (UniProt P37231); experiment: qHTS assay to identify small molecule antagonists of the peroxisome proliferator-activated receptor gamma (PPARg) signaling pathway (AID 743191; calls by dose curve; also: series mostly up to about 63 µM; nearly all actives have a fitted effect of over 30% in size)
In short: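 GeneBLAzer PPARg UAS-bla HEK293H cells carrying a UAS-driven beta-lactamase reporter were plated at 3000 cells/well, preincubated 5 h at 37C, then given compound for 17 h at 37C; LiveBLAzer B/G FRET substrate was read after 1 h at room temperature.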

[6] = qHTS assay to identify small molecule antagonists of the peroxisome proliferator-activated receptor gamma (PPARg) signaling pathway - cell viability counter screen (AID 743194); also: nearly all actives have a fitted effect of over 55% in size
In short: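 PPARg-UAS-bla HEK293H cells were plated, rested 5 h at 37 C, then treated with compounds plus rosiglitazone (50 nM final) for 17 h at 37 C; viability was then read by CellTiter-Glo luminescence after 30 min at room temperature.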

[7] = qHTS assay for small molecule agonists of the antioxidant response element (ARE) signaling pathway (AID 743202; active = well fitted activation curve with a large enough effect in the signal ratio in the repeat runs, not every such curve was filed as active; the % refers to the signal ratio)
In short: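 Following a 16 h, 37 C exposure of reporter HepG2 cells (ARE-driven beta-lactamase, 2,000 cells/well) to compounds, FRET substrate was applied for 2 h at room temperature and fluorescence intensity recorded.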

[8] = qHTS assay for small molecule agonists of the antioxidant response element (ARE) signaling pathway - cell viability counter screen (AID 743203; calls by dose curve; also: nearly all actives have a fitted effect of over 55% in size)
In short: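 ATP content via CellTiter-Glo luminescence served as the viability measure. Cells: ARE-bla HepG2, 2,000 per well. Exposure: 16 hrs, 37C/5% CO2.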

[9] = qHTS assay for small molecule activators of the heat shock response signaling pathway - cell viability counter screen (AID 743209); also: nearly all actives have a fitted effect of over 50% in size
In short: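 Compounds dissolved in DMSO were added to overnight-plated HSE-bla HeLa cells and left 5 h at 37 C. Cell viability was quantified by luminescence using CellTiter-Glo.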

[10] = qHTS assay for small molecule activators of the heat shock response signaling pathway (AID 743210; active = well fitted activation curve with a large enough effect in the signal ratio in the repeat runs, with a control signal flat, not every such curve was filed as active; the % refers to the signal ratio; also: series mostly up to about 63 µM)
In short: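 Heat shock element–beta-lactamase HeLa reporter cells; qHTS with compounds for 5 h at 37 C; detection by FRET substrate fluorescence after 2.5 h at RT.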

[11] = qHTS assay to identify small molecule agonists of the peroxisome proliferator-activated receptor delta (PPARd) signaling pathway - cell viability counter screen (AID 743211); also: nearly all actives have a fitted effect of over 55% in size
In short: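 Read-out: CellTiter-Glo luminescence, 30 min RT, measured in the same wells as the beta-lactamase reporter. Cells: GeneBLAzer PPAR delta UAS-bla HEK293H, 3000 cells/well, compound exposure 17 h at 37C.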

[12] = molecular target: Peroxisome proliferator-activated receptor delta (Homo sapiens) (UniProt Q03181); experiment: qHTS assay to identify small molecule agonists of the peroxisome proliferator-activated receptor delta (PPARd) signaling pathway (AID 743212; calls by dose curve)
In short: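 Beta-lactamase reporter read by fluorescence (LiveBLAzer B/G FRET, 2 h, room temperature). Test agents, in DMSO, incubated at 37 C with PPARd-bla HEK293H cells.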

[13] = qHTS assay to identify small molecule antagonists of the peroxisome proliferator-activated receptor delta (PPARd) signaling pathway - cell viability counter screen (AID 743213); also: nearly all actives have a fitted effect of over 50% in size
In short: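 Agonist-stimulated (L165041, 300 nM final) HEK293H PPARd UAS-bla cells are exposed to compounds for 17 h at 37 C, and ATP-based luminescence (CellTiter-Glo) from the same wells reports cytotoxicity.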

[14] = molecular target: Peroxisome proliferator-activated receptor delta (Homo sapiens) (UniProt Q03181); experiment: qHTS assay to identify small molecule antagonists of the peroxisome proliferator-activated receptor delta (PPARd) signaling pathway (AID 743215; active = well fitted inhibition curve with a large enough effect in the signal ratio in the repeat runs, not every such curve was filed as active; the % refers to the signal ratio; also: series mostly up to about 62 µM)
In short: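 Here, a reporter line (HEK293H, beta-lactamase under a UAS) measures PPARd signaling. Compounds are tested against agonist L165041 at 300 nM final concentration over 17 h at 37 C, with fluorescence read after substrate.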

[15] = qHTS assay to identify small molecule agonists of the farnesoid-X-receptor (FXR) signaling pathway - cell viability counter screen (AID 743218); also: nearly all actives have a fitted effect of over 45% in size
In short: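 Quantitative HTS counter screen measuring ATP-based viability via CellTiter-Glo luminescence in HEK 293T cells carrying a UAS-driven beta-lactamase reporter, after 16 h compound exposure at 37 C.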

[16] = qHTS assay to identify small molecule antagonists of the farnesoid-X-receptor (FXR) signaling pathway - cell viability counter screen (AID 743221; active = well fitted cell-killing curve with a large enough effect in the repeat runs, not every such curve was filed as active; also: nearly all actives have a fitted effect of over 50% in size)
In short: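 HEK 293T FXR-bla cells, 5 h pre-incubation; compound + CDCA 50 uM final, 16 h, 37 C; beta-lactamase FRET read first, then CellTiter-Glo luminescence, 30 min RT.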

[17] = molecular target: Vitamin D3 receptor (Homo sapiens) (UniProt P11473); experiment: qHTS assay to identify small molecule agonists of the vitamin D receptor (VDR) signaling pathway (AID 743222; calls by dose curve)
In short: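 Tox21 cell reporter format: VDR-bla line, 16 h compound exposure in 5% CO2 at 37C, then fluorescence intensity after 2 h with LiveBLAzer B/G FRET substrate.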

[18] = molecular target: Vitamin D3 receptor (Homo sapiens) (UniProt P11473); experiment: qHTS assay to identify small molecule antagonists of the vitamin D receptor (VDR) signaling pathway (AID 743223; active = well fitted inhibition curve with a large enough effect in the signal ratio in the repeat runs, not every such curve was filed as active; the % refers to the signal ratio)
In short: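 Beta-lactamase reporter read-out: FRET substrate fluorescence after 2 h at room temperature, following 16 h exposure of VDR-bla cells to test compound plus 3 nM (final) 1alpha,25-dihydroxyvitamin D3 agonist at 37C.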

[19] = molecular target: Bile acid receptor (Homo sapiens) (UniProt Q96RI1); experiment: qHTS assay to identify small molecule antagonists of the farnesoid-X-receptor (FXR) signaling pathway (AID 743217; active = well fitted inhibition curve with a large enough effect in the signal ratio in the repeat runs, not every such curve was filed as active; the % refers to the signal ratio)
In short: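 Test compounds are pin-transferred onto FXR-bla HEK 293T cells, then chenodeoxycholic acid is added at 50 uM final. After 16 h at 37 °C, LiveBLAzer B/G substrate is applied for 2 h at room temperature and fluorescence read.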

[20] = molecular target: Bile acid receptor (Homo sapiens) (UniProt Q96RI1); experiment: qHTS assay to identify small molecule agonists of the farnesoid-X-receptor (FXR) signaling pathway (AID 743220; active = well fitted activation curve with a large enough effect in the signal ratio in the repeat runs, not every such curve was filed as active; the % refers to the signal ratio)
In short: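 FXR-UAS-bla HEK 293T cells carrying a UAS-driven beta-lactamase reporter were plated for 5 h at 37C/5% CO2, then exposed to DMSO-dissolved Tox21 10K compounds for 16 h at 37C. A LiveBLAzer B/G FRET substrate was loaded for 2 h at room temperature before fluorescence reading.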

Measured: Potency

Sequence of Bile acid receptor (Homo sapiens) (Q96RI1 whole entry, looked up): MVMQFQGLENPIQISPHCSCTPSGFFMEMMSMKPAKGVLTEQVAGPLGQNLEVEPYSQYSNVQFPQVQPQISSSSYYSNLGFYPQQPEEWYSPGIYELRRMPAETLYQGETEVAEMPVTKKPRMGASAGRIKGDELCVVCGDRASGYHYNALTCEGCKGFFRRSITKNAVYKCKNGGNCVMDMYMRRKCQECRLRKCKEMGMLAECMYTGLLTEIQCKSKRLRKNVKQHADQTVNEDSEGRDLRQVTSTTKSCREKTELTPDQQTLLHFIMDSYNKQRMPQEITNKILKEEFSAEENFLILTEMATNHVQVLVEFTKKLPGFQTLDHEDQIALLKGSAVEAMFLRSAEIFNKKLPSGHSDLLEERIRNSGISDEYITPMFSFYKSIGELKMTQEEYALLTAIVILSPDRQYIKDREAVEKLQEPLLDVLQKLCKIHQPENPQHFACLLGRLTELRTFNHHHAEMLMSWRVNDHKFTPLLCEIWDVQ
Sequence of Aryl hydrocarbon receptor (Homo sapiens) (P35869 whole entry, looked up): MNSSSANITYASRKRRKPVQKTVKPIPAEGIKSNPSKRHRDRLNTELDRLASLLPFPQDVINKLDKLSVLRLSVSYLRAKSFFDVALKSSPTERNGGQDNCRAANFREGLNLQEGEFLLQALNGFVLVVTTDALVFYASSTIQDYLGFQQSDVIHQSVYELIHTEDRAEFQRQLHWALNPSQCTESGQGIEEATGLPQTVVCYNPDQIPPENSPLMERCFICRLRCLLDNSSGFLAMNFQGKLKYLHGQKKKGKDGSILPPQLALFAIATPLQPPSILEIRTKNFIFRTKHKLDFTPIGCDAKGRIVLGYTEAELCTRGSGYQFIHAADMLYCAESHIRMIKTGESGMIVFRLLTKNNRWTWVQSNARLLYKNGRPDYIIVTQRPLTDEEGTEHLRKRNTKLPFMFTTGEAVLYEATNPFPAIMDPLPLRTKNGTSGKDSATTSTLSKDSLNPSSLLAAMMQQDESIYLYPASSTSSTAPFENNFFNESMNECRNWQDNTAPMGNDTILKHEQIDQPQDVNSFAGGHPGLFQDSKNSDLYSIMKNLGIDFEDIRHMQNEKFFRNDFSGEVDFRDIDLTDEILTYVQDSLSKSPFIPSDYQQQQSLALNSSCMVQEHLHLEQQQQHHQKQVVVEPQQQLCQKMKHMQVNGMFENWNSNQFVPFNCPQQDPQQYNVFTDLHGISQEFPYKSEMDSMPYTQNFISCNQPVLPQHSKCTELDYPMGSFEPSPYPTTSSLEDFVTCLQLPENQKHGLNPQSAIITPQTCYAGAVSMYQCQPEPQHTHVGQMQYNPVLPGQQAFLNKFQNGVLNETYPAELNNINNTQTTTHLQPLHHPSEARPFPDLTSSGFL
Sequence of Peroxisome proliferator-activated receptor delta (Homo sapiens) (Q03181 whole entry, looked up): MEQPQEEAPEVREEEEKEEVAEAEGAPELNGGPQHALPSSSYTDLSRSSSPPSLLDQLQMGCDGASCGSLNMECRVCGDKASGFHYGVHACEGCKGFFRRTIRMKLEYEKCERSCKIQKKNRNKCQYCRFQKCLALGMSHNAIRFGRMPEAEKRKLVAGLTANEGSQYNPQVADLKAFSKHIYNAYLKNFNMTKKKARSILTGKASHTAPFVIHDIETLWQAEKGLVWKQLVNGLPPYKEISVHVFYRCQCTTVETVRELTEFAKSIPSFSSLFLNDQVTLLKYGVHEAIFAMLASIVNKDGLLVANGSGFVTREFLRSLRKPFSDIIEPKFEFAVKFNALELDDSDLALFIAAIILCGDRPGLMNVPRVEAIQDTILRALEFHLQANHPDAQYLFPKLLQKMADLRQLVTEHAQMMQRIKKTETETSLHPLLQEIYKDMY
Sequence of Peroxisome proliferator-activated receptor gamma (Homo sapiens) (P37231 whole entry, looked up): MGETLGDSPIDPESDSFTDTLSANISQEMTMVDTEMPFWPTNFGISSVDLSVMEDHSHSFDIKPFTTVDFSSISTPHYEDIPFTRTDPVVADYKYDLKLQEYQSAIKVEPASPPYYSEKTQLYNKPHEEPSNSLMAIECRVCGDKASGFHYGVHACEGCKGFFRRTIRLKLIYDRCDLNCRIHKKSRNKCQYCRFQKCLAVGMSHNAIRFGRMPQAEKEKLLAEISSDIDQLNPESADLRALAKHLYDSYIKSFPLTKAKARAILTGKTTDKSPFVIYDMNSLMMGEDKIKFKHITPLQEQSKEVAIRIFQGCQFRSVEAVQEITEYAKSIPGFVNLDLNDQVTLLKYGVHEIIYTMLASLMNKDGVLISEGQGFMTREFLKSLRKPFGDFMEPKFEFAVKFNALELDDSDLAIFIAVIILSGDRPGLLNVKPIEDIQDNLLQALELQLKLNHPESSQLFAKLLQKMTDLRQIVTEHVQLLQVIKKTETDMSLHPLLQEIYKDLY
Sequence of Vitamin D3 receptor (Homo sapiens) (P11473 whole entry, looked up): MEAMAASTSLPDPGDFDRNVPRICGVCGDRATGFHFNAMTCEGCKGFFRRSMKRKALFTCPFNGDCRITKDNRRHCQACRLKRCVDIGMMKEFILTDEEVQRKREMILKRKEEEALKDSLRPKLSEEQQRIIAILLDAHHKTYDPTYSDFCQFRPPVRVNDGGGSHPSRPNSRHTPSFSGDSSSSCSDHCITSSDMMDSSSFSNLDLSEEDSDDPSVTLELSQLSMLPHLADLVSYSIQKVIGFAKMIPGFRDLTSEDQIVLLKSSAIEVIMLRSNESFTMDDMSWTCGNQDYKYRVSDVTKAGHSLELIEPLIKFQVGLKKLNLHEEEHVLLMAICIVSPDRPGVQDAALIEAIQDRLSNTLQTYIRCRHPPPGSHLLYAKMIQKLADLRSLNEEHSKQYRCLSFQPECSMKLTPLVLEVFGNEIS

Cc1ccc(C(C)(C)C)cc1
inactive: [1] | [2] | [3] | [4] | [5] | [6] | [7] | [8] | [9] | [10] | [11] | [12] | [13] | [14] | [15] | [16] | [17] | [18]

CC(=O)Oc1c(C)c(C)c2c(c1C)CC[C@@](C)(CCC[C@H](C)CCC[C@H](C)CCCC(C)C)O2
inactive: [1] | [2] | [3] | [4] | [5] | [6] | [7] | [8] | [9] | [11] | [13] | [15] | [17] | [18]

C=C[Si](OCCOC)(OCCOC)OCCOC
inactive: [1] | [2] | [3] | [4] | [5] | [6] | [7] | [8] | [10] | [11] | [13] | [14] | [19] | [15] | [20] | [16] | [17] | [18]

C=CN1CCCC1=O
inactive: [1] | [2] | [3] | [4] | [5] | [6] | [7] | [8] | [9] | [10] | [11] | [13] | [14] | [15]

COC(=O)CC(=O)OC
inactive: [1] | [2] | [3] | [4] | [5] | [6] | [7] | [8] | [9] | [10] | [11] | [13] | [14] | [16] | [17] | [18]

FC(F)(F)C(Cl)Br (stereo not given)
inactive: [1] | [2] | [3] | [4] | [5] | [6] | [7] | [8] | [9] | [10] | [11] | [12] | [13] | [14] | [15] | [16]

C=CC(C)(O)CCC=C(C)C (stereo not given)
inactive: [1] | [2] | [3] | [4] | [5] | [6] | [7] | [8] | [9] | [10] | [11] | [13] | [19] | [15] | [20] | [16] | [17] | [18]

CCc1cccc2c3c([nH]c12)C(CC)(CC(=O)O)OCC3 (stereo not given)
inactive: [1] | [2] | [3] | [4] | [5] | [6] | [7] | [8] | [9] | [10] | [11] | [13] | [19] | [20] | [17] | [18]
